Reference: PubChem BioAssay (NCI)
The panel holds about 83,000 compounds, 20% with a hit somewhere; the sample as a whole holds those more often.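 Activity criterion: percent growth below 10, measured after cells in 96-well plates were exposed to a single compound concentration for 48 hours.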 Values without a mark were called inactive. Calls of active or inactive are those of the source.

Legend:
Assay in all cases: NCI-60 one-dose screen, 48 h (100 = growth as untreated, 0 = no growth, -100 = all killed)
Settings in all cases: 10 µM unless noted
HCT-15 colon = test system: HCT-15 colon
HT29 colon = test system: HT29 colon
SNB-75 CNS = test system: SNB-75 CNS
SNB-19 CNS = test system: SNB-19 CNS
U251 CNS = test system: U251 CNS
PC-3 prostate = test system: PC-3 prostate
SK-MEL-5 melanoma = test system: SK-MEL-5 melanoma
UACC-62 melanoma = test system: UACC-62 melanoma
LOX IMVI melanoma = test system: LOX IMVI melanoma
SK-MEL-28 melanoma = test system: SK-MEL-28 melanoma
SK-MEL-2 melanoma = test system: SK-MEL-2 melanoma
EKVX NSCLC = test system: EKVX NSCLC
SN12C renal = test system: SN12C renal
UO-31 renal = test system: UO-31 renal
TK-10 renal = test system: TK-10 renal
ACHN renal = test system: ACHN renal
CAKI-1 renal = test system: CAKI-1 renal
A498 renal = test system: A498 renal
CCRF-CEM leukemia = test system: CCRF-CEM leukemia
MOLT-4 leukemia = test system: MOLT-4 leukemia

Compound | growth (HCT-15 colon) | growth (HT29 colon) | growth (SNB-75 CNS) | growth (SNB-19 CNS) | growth (U251 CNS) | growth (PC-3 prostate) | growth (SK-MEL-5 melanoma) | growth (UACC-62 melanoma) | growth (LOX IMVI melanoma) | growth (SK-MEL-28 melanoma) | growth (SK-MEL-2 melanoma) | growth (EKVX NSCLC) | growth (SN12C renal) | growth (UO-31 renal) | growth (TK-10 renal) | growth (ACHN renal) | growth (CAKI-1 renal) | growth (A498 renal) | growth (CCRF-CEM leukemia) | growth (MOLT-4 leukemia)
O=C(Cc1ccc([N+](=O)[O-])cc1)Oc1ccccc1 | 104% | 104% | 102% | 103% | 107% | 93.1% | 105% | 101% | 107% | 112% | 102% | 128% | 106% | 77% | 104% | 110% | 117% | 107% | 99.3% | 108%
CCN1C(=O)C(C)C=C(C)C=C1C (stereo not given) | 99.9% | 111% | 104% | 109% | 111% | 123% | 98.1% | 103% | 103% | 116% | 102% | 114% | 112% | 86.8% | 105% | 102% | 107% | 112% | 102% | 92.4%
N/C(=N\OC(=O)c1ccccc1)C(Cc1ccccc1)C(=O)NOC(=O)c1ccccc1 (stereo not given) | 33.2% | 85.7% | 4.73% (active) | 56.8% | -71% (active) | 43% | 72.2% | 71.2% | -81.2% (active) | 89.6% | 89.7% | 59.2% | 68.8% | -59.5% (active) | 78.3% | 15.1% | -44.6% (active) | 59.5% | 9.98% (active) | 35.2%
C=C(COC(C)=O)[C@H]1CC/C(C)=C/CC/C(C)=C/CC[C@@]2(C)O[C@H]2C1 | 96% | 108% | 109% | 106% | 98.3% | 129% | 108% | 99.6% | 94.6% | 104% | 101% | 106% | 106% | 99.9% | 108% | 99.8% | 126% | 119% | 328% | 110%
CCCCOC(=O)c1cc(O)c(O)c(O)c1 | 49.1% | 85.3% | 55.6% | 88.9% | 65.2% | 80.4% | 93.5% | 62% | 74.4% | 90.6% | 75% | 83.6% | 62.7% | 31.7% | 73% | 75% | 70.5% | 122% | 36.5% | 30.7%
CC(=O)c1ccc(Br)c([N+](=O)[O-])c1 | 104% | 98% | 92.7% | 98.7% | 104% | 104% | 99.9% | 111% | 90% | 118% | 102% | 104% | 104% | 90.7% | 91.5% | 111% | -7.58% (active) | 76.9% | 98.1% | 96.8%
Fc1ccc(-c2cnc3nonc3n2)c(F)c1 | 78.3% | 113% | 96.4% | 92.5% | 111% | 73.3% | 96.2% | 87.6% | 93.1% | 101% | 108% | 108% | 107% | 89.1% | 121% | 95.2% | 96.3% | 80.9% | 46.1% | 77.6%
CCN(CC)C(=O)O/N=C(/C)c1ccccc1 | 110% | 102% | 83% | 99.6% | 89.7% | 98.6% | 94.2% | 99.1% | 91.1% | 97.9% | 102% | 112% | 100% | 101% | 87.2% | 112% | 115% | 103% | 100% | 109%
COc1ccc2[nH]cc(C3(c4c[nH]c5ccc(OC)cc45)C(=O)Nc4ccc(F)cc43)c2c1 | 86.6% | 68% | 42.9% | 97.2% | 82.5% | 9.66% (active) | 84.1% | 82.3% | 58.5% | 96.4% | 98.3% | 37% | 106% | 62% | 125% | 86.7% | 40.8% | 60.8% | 15.4% | 1.29% (active)
O=C1/C(=C/c2cc(F)cc(F)c2)Cc2cc(F)cc(F)c21 | 95.4% | 92.3% | 93.9% | 86.8% | 104% | 88.1% | 76.8% | 85.6% | 86.8% | 96.7% | 93.7% | 88% | 106% | 70.9% | 102% | 92.7% | 77.6% | 90.2% | 110% | 87.3%
CCN(CC)CCNC(=O)n1cc(-c2ccncc2)c(-c2cc(Cl)cc(OC)c2)n1 | 86% | 31.3% | 48% | 76.5% | 75.4% | 79.8% | 84.8% | 70.3% | 78.7% | 91.3% | 92.3% | 43.4% | 70.2% | 43.8% | 30.1% | 57.1% | 68.1% | 63.7% | 83.3% | 82.1%
OC(COCc1ccccc1)COCc1ccccc1 | 109% | 106% | 90.8% | 111% | 96.1% | 111% | 111% | 103% | 101% | 113% | 111% | 91.5% | 104% | 91.6% | 109% | 99% | 96.5% | 89.7% | 99.5% | 96.4%
COc1cc(OC)c(Cl)cc1N | 96.6% | 107% | 101% | 100% | 104% | 88.7% | 112% | 97.8% | 101% | 109% | 116% | 118% | 93.1% | 91.3% | 105% | 101% | 91.6% | 90.9% | 97.3% | 108%
OCCN(CCO)c1ccc2ccccc2c1 | 98.4% | 94.3% | 88.1% | 104% | 104% | 83.2% | 100% | 91.4% | 91.4% | 108% | 87.3% | 102% | 94.2% | 65% | 97.6% | 106% | 97.3% | 110% | 109% | 98.8%
C=C(C)[C@@H]1CC[C@]2(C(=O)O)CC[C@]3(C)[C@H](CC[C@@H]4[C@@]5(C)C[C@@H](CC#Cc6ccc(C(C)=O)s6)[C@H](O)C(C)(C)[C@@H]5CC[C@]43C)[C@@H]12 | 33.4% | 34.5% | 71.1% | 75.7% | 32.3% | 26% | 43.3% | 52.3% | 65% | 76.5% | 51.9% | 53.2% | 68% | 56.6% | 49.6% | 47.9% | 40.7% | -3.73% (active) | 44.7% | 32.5%
COc1ccc2nc3cc(Cl)ccc3c(NC(=O)CSc3ccc(Cl)cc3)c2c1 | -53.6% (active) | -78.3% (active) | -99.2% (active) | -86.4% (active) | -90.6% (active) | -81.8% (active) | -98% (active) | -80% (active) | -80.3% (active) | -96.8% (active) | -88.5% (active) | -62.4% (active) | -75.3% (active) | -96.1% (active) | -96.1% (active) | -94.6% (active) | -90.8% (active) | -99% (active) | 1.21% (active) | -52% (active)
